# Whole data set: some 8,300 sequences, median “log2 fold change of degron read counts, EGFP-low vs EGFP+ sorted cells (limma voom), compound-induced degradation” near -1.1, cut for the highest 2% near 3.2. The sample as a whole holds a higher share of the highest values than the screen did.
# T1: CRBN, Q96SW2
# T1 chain: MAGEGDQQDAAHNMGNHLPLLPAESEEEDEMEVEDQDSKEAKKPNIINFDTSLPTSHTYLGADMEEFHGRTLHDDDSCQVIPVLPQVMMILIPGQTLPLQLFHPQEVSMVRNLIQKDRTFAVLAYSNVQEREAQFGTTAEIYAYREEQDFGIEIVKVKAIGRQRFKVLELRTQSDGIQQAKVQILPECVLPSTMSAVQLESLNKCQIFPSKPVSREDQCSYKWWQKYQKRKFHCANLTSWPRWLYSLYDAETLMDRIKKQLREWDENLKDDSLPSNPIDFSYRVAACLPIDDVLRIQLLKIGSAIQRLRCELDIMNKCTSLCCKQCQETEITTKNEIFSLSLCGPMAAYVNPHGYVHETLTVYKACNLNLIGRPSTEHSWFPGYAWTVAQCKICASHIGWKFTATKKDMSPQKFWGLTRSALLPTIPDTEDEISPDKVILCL
# B1: 46F_47R_49E_50I_52G_53R_54R_55F_67L_, Q9UKT9 (peptide)
# chain: FRCEICGRRFTQKGNLLRHIKL
# B2: 46F_47S_49D_50Q_52G_53A_54E_55F_67L_, Q9UKT9 (peptide)
# chain: FSCDQCGAEFTQKGNLLRHIKL
# B3: 46F_47C_49P_50I_52G_53R_54C_55F_67L_, Q9UKT9 (peptide)
# chain: FCCPICGRCFTQKGNLLRHIKL
# B4: 46F_47V_49E_50I_52G_53R_54P_55F_67L_, Q9UKT9 (peptide)
# chain: FVCEICGRPFTQKGNLLRHIKL
# B5: 46L_47C_49P_50I_52G_53F_54K_55C_67L_, Q9UKT9 (peptide)
# chain: LCCPICGFKCTQKGNLLRHIKL
# B6: 46F_47N_49E_50I_52G_53A_54K_55F_67L_, Q9UKT9 (peptide)
# chain: FNCEICGAKFTQKGNLLRHIKL
# B7: 46F_47E_49E_50I_52G_53A_54K_55F_67L_, Q9UKT9 (peptide)
# chain: FECEICGAKFTQKGNLLRHIKL
# B8: 46F_47Q_49E_50I_52G_53A_54K_55F_67L_, Q9UKT9 (peptide)
# chain: FQCEICGAKFTQKGNLLRHIKL
# B9: 46F_47F_49E_50I_52G_53A_54K_55F_67L_, Q9UKT9 (peptide)
# chain: FFCEICGAKFTQKGNLLRHIKL
# B10: 46F_47L_49E_50I_52G_53A_54K_55F_67L_, Q9UKT9 (peptide)
# chain: FLCEICGAKFTQKGNLLRHIKL
# B11: 46F_47Y_49E_50I_52G_53A_54K_55F_67L_, Q9UKT9 (peptide)
# chain: FYCEICGAKFTQKGNLLRHIKL
# B12: 46F_47D_49E_50I_52G_53A_54K_55F_67L_, Q9UKT9 (peptide)
# chain: FDCEICGAKFTQKGNLLRHIKL
# B13: 46F_47K_49E_50I_52G_53A_54K_55F_67L_, Q9UKT9 (peptide)
# chain: FKCEICGAKFTQKGNLLRHIKL
# B14: 46F_47H_49E_50I_52G_53A_54K_55F_67L_, Q9UKT9 (peptide)
# chain: FHCEICGAKFTQKGNLLRHIKL
# B15: 46F_47S_49E_50I_52G_53A_54K_55F_67L_, Q9UKT9 (peptide)
# chain: FSCEICGAKFTQKGNLLRHIKL
# B16: 46F_47C_49E_50I_52G_53A_54K_55F_67L_, Q9UKT9 (peptide)
# chain: FCCEICGAKFTQKGNLLRHIKL
# B17: 46F_47A_49N_50I_52G_53A_54C_55F_67L_, Q9UKT9 (peptide)
# chain: FACNICGACFTQKGNLLRHIKL
# B18: 46F_47K_49E_50I_52G_53R_54R_55F_67L_, Q9UKT9 (peptide)
# chain: FKCEICGRRFTQKGNLLRHIKL
# Target: T1, CRBN, Q96SW2
# Assay: log2 fold change of degron read counts, EGFP-low vs EGFP+ sorted cells (limma voom), compound-induced degradation; higher = more compound-induced degradation of the degron-EGFP fusion; degrons are variants of IKZF1/3 zinc finger 2; compound dose not given here
# Settings: Jurkat, 18 h
# [1] = compound: compound 19 (5-tert-butyl-thalidomide)
# [2] = compound: compound 22 (5-morpholino-thalidomide)
# [3] = compound: compound 33 (diphenyl IMiD analogue)
# 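Note: pooled lentiviral library of zinc finger degron-EGFP fusions in mCherry-positive Jurkat cells, FACS-sorted after compound exposure, with degron abundance counted by next-generation sequencing.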
Sequence,log2 fold change of degron read counts [1],log2 fold change of degron read counts [2],log2 fold change of degron read counts [3],log2 fold change of degron read counts (compound: thalidomide)
B1,-2.67,-2.2,-1.21,-0.634
B2,-2.57,-3.41,-1.87,-2.94
B3,-0.609,-0.825,0.868,0.188
B4,-1.68,-0.932,-1.28,-0.0354
B5,1.84,1.91,0.929,2.55
B6,2.53,0.377,-1.68,0.453
B7,0.521,-1.41,-0.834,2.62
B8,0.93,2.95,0.278,3.46
B9,3.78,3.65,1.37,1.7
B10,0.834,-0.868,-0.0729,2.07
B11,3.9,3.84,1.98,1.59
B12,2.14,0.278,-2.01,1.01
B13,-1.09,-3.1,-3.06,-1.37
B14,2.99,2.33,-0.357,0.544
B15,3.23,1.96,-0.76,1.76
B16,3.35,2.52,0.0496,2.53
B17,2.13,1.95,0.735,-0.49
B18,-2.87,-3.55,-3,-1.89
